FBW7 activator: activators of human E3 ligase FBW7. AID 1259310. actives 0.13% (n = 650,000). Q969H0. normalized activity (activation), % at 26.1 µM. AlphaScreen FBW7–phospho-cyclin E peptide binding, activator screen; in the data active = normalized activity above about 1.9%;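 also: purified mutant Fbw7 with reduced substrate affinity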
TEAD-YAP inh: TEAD-YAP interaction inhibition; HEK-TIYL cells, TEAD-Gal4/YAP UAS-luciferase luminescence; inhibition, % at 9.12 µM; actives 1.4% (n = 640,000); in the data active = inhibition above about 32%
GPR151 activ: activates the human receptor GPR151 | PathHunter beta-arrestin GPR151 cells, luminescence | activation, % at 11.2 µM | actives 1% (n = 650,000) | AID 1508602; in the data active = activation above about 4.9%
MITF inh: human MITF inhibition, primary screen; O75030; AlphaScreen MITF homodimerization, bead proximity signal; inhibition, % at 2.6 µM; actives 0.91% (n = 650,000); AID 1259374; in the data active = inhibition above about 50%
Hits are given with their value; – = inactive; · = not tested or not shown. The list is not random: actives were taken first. Their share in the collection is about 3.5%.

SMILES	FBW7 activator	TEAD-YAP inh	GPR151 activ	MITF inh
C/C(O)=C/c1nc2cccnc2nc1/C=C(/C)O	–	–	–	73.4
CCCNc1nc(Nc2nccc3ccccc23)nc2c1ncn2-c1ccsc1	–	65	–	–
CN(C)c1ccc(/C=N/Nc2nc3ccccc3o2)cc1	–	55	–	–
CCC(C)N(C(=O)CCl)C1CCS(=O)(=O)C1 (configuration not stated)	–	56.1	–	–
CCCCC[C@H](O)/C=C/[C@H]1[C@H](O)CC(=O)[C@@H]1C/C=C\CCCC(=O)NCCO	·	·	–	–
CCn1c(=O)cc(OCC(=O)NC(C)C)c2ccccc21	–	–	–	–
COc1ccc(OCC(=O)Nc2ccc(S(=O)(=O)N(C)Cc3ccccc3)cc2)cc1	–	–	–	–
CCCCn1c(=O)c2c(nc3n(Cc4ccc(OC)cc4)c(C)cn23)n(C)c1=O	–	–	–	–
CCN(CC)C(=O)C1CCCN(c2cc(NCCc3ccc(OC)cc3)ncn2)C1 (configuration not stated)	–	–	–	–
CC1CC(C)CN(c2ncnc(N)c2[N+](=O)[O-])C1 (configuration not stated)	–	62	–	–
COc1ccc(S(=O)(=O)OCC(F)(F)[N+](=O)[O-])cc1Br	–	44	–	–
CC(C)CCN(C(=O)CCl)c1c(N)n(Cc2ccccc2)c(=O)[nH]c1=O	–	68	–	–
C[n+]1ccccc1/C=C1\Sc2ccccc2N1CCCS(=O)(=O)O	2.5	–	–	–
COc1cccc(N2C(=O)/C(=C/c3ccc([N+](=O)[O-])s3)C(=O)NC2=S)c1	–	–	–	–
O=C(NCC1Cc2cccc(-c3cncnc3)c2O1)C1(c2ccc(Cl)cc2)CC1 (configuration not stated)	–	–	–	–
Cn1c(-c2ccccc2)cnc1NC(=O)c1ccc(F)cc1	–	49.1	–	–
COc1cc(/C=C(\C(=O)c2ccc(C)cc2)c2nc3ccccc3o2)cc(OC)c1OC	–	68.9	–	–
Cc1nc2ccc(N=Cc3ccc(N(C)C)cc3)cc2s1	–	–	–	–
CC(=O)Nc1nc2ccc(S(=O)(=O)N3CCCCC3)cc2s1	–	–	–	–
Cc1cccc(C)c1NC(=O)CSc1nc2ccc(NC(=O)Cc3cccc4ccccc34)cc2s1	–	–	–	–
COCc1ccc(-c2ccc(OC3CCNCC3)cc2)cc1	–	37.6	–	–
CCOC(=O)C(=O)N1c2ccc(OC)cc2-c2c(ssc2=S)C1(C)C	–	–	–	–
Cn1ncc(Cl)c1C(=O)Nc1ccc(Cl)c(Cl)c1	–	–	–	–
O=C1c2ccc(F)cc2C(=O)N1c1ccc2c(c1)OCO2	–	–	–	–
COc1ccc(-c2nc(Nc3ccc(N4CCOCC4)cc3)c3ncn(-c4ccccc4)c3n2)cn1	–	34.1	–	–
SMILES	FBW7 activator	TEAD-YAP inh	GPR151 activ	MITF inh
O=C(O)CNC(=O)/C=C/c1ccc(F)cc1	–	–	–	–
COc1ccc(CCn2c(=S)[nH]c3nccnc3c2=O)cc1OC	–	40	–	–
CCN(CC)C(=O)Cn1c(C)c(C#N)c2ccccc21	1.9	–	–	–
O=C1c2c(O)cc(O)cc2OC(c2ccc(O)c(O)c2)C1O (configuration not stated)	–	–	–	–
Cc1nc2ccccn2c1C(=O)Nc1ccc(CC(=O)NCc2cccs2)cc1	–	55	–	–
Cc1ccccc1Cc1c(C)nc2nc(SCC(=O)N3CCC(C)CC3)nn2c1C	–	–	–	–
COc1ccccc1C1CC(c2ccc(C(C)C)cc2)Nc2nnnn21 (configuration not stated)	–	–	–	–
CN(C)c1ccc(C(=O)N2N=C(C(F)F)CC2(O)C(F)F)cc1 (configuration not stated)	–	–	–	–
Nc1cccc(F)c1Nc1ccc2c(cnn2-c2cccc(C(=O)NCCN3CCOCC3)c2)c1	–	79	–	–
COCC(C)NC(=O)c1cc(-c2cccc(OC)c2)on1 (configuration not stated)	1.9	–	–	–
Cc1nc2ccc(NC(=O)c3ccc(S(C)(=O)=O)c([N+](=O)[O-])c3)cc2s1	–	–	–	–
CC(/C=N\NC(=O)Cc1cccn1C)=C\c1ccccc1	–	–	–	–
Cn1nc2c(c1NC(=O)C1CCCN(S(=O)(=O)c3ccc(Cl)s3)C1)CCC2 (configuration not stated)	–	33.4	–	–
O=C(Cc1cn2ccsc2n1)N/N=C/c1ccc(O)c(O)c1O	–	–	–	78
CCOC(=O)c1ccc(NC(=O)c2cc([N+](=O)[O-])ccc2Cl)cc1	–	39	–	–
CN(Cc1ccccc1)C(=O)COC(=O)/C=C/c1ccco1	–	–	–	–
COC(=O)c1ccccc1NC(=O)CSc1nc2c(sc(=S)n2-c2ccccc2C)c(=O)n1-c1ccccc1	–	–	–	–
Cc1c(/C=N/NC(=O)CCc2ccc(S(=O)(=O)N3CCOCC3)cc2)cc(C#N)n1C	–	–	–	–
NC(=O)c1c(NC(=O)c2cc3ccccc3o2)sc2c1CCCCC2	–	42.1	–	–
CCCNC(=O)C/C(C)=N/NC(=O)c1ccc(OC)c(OC)c1	–	33.6	–	–
COc1ccc(Nc2nccc(-c3cncc(N4CCOCC4)c3)n2)cc1OC	–	47	–	–
COC(=O)C1=CN(Cc2ccc(OC)cc2)C=C(C(=O)OC)C1c1ccccc1F	1.9	–	–	–
Cc1nccn1-c1cc(N2CCN(C(=O)c3ccc(Br)o3)CC2)ncn1	–	–	–	–
CCN(CC)CCCNC(=O)c1[nH]c(C)c(C(C)=O)c1C	–	–	–	–
COCCNC(=O)[C@@H]1C[C@H](NCc2cc(C)ccc2C)CN1C1Cc2ccccc2C1	–	–	–	–
SMILES	FBW7 activator	TEAD-YAP inh	GPR151 activ	MITF inh
CCOc1ccc(/C=C/c2c([N+](=O)[O-])c(=O)n(C)c(=O)n2C)cc1	–	–	–	–
CCOc1ccc2nc(NC(=O)NC(=O)C(F)(F)F)sc2c1	–	63	–	–
O=Cc1c(OCc2ccc([N+](=O)[O-])cc2)ccc2ccccc12	–	–	–	–
NCCOc1cc(-c2cn[nH]c2)ccc1NC(=O)C1COc2ccccc2C1 (configuration not stated)	–	41	–	–
CC1=C(C(=O)OCc2ccc3c(c2)OCO3)C(c2ccc(Cl)cc2)NC(=O)N1 (configuration not stated)	–	76.9	–	–
O=C(NCCN1CCN(Cc2ccc(Br)cc2)CC1)C(=O)Nc1ccc(Cl)cc1	–	–	–	–
Cc1cccc(C)c1-n1nnnc1C(NCCc1c(C)[nH]c2ccccc12)c1ccc(Cl)cc1Cl (configuration not stated)	–	–	–	–
CN(C)c1ccc(C(=O)Nc2ccccc2Br)cc1	–	65	–	–

Screening results from PubChem BioAssay.
